For five molecules, outcome and AC50 results are on record in PubChem BioAssay (EPA / NIEHS).

The structures appear in SMILES notation. Several values for one entry are separate records, joined by “and”; a condition that tells them apart may be missing. Equal entries are not always repeated. Where a structure was tested more than once in an assay, its records may differ in their call. Activity calls are given as the source filed them. The calls were made as follows: active = hit-call score of the fitted dose curve at least 0.9, where 1 is the maximum; inactive = score below 0.9.

Read-out in test [1]: Interleukin-8 (IL8), CXCL8 (gene 3576)
As to the kind of experiment: BSK_CASM3C_IL8: BioMAP Diversity Plus: CASM3C Assay for Interleukin-8 (IL8) Biomarker Activity (AID 2283042).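 Also: IL-8 protein level quantified by ELISA.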 The note with it: primary human coronary artery smooth muscle cells; actives raise or lower the signal.

Read-out in test [2]: Human Leukocyte Antigen - DR isotype (HLADR), HLA-DRA (gene 3122)
As to the kind of experiment: BSK_CASM3C_HLADR: BioMAP Diversity Plus: CASM3C Assay for Human Leukocyte Antigen - DR isotype (HLADR) Biomarker Activity (AID 2283043).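 Also: cell-surface HLA-DR protein level quantified by ELISA.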 The note with it: primary human coronary artery smooth muscle cells; actives raise or lower the signal.

Read-out in test [3]: Macrophage colony-stimulating factor (MCSF), CSF1 (gene 1435)
As to the kind of experiment: BSK_CASM3C_MCSF: BioMAP Diversity Plus: CASM3C Assay for Macrophage colony-stimulating factor (MCSF) Biomarker Activity (AID 2283044).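 Also: M-CSF protein amount quantified by ELISA after 24 h exposure.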 The note with it: primary human coronary artery smooth muscle cells; actives raise or lower the signal.

Read-out in test [4]: Low-density lipoprotein receptor (LDLR), LDLR (gene 3949)
The experiment in a line: BSK_CASM3C_LDLR: BioMAP Diversity Plus: CASM3C Assay for Low-density lipoprotein receptor (LDLR) Biomarker Activity (AID 2283045).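 Also: LDLR protein level on the cell surface quantified by ELISA.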 The note with it: primary human coronary artery smooth muscle cells; actives raise or lower the signal.

Read-out in test [5]: Monocyte Chemoattractant Protein-1 (MCP1), CCL2 (gene 6347)
The experiment in a line: BSK_CASM3C_MCP1: BioMAP Diversity Plus: CASM3C Assay for Monocyte Chemoattractant Protein-1 (MCP1) Biomarker Activity (AID 2283046).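 Also: MCP-1 level quantified by ELISA 24 h after dosing.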 The note with it: primary human coronary artery smooth muscle cells; actives raise or lower the signal.

Test [6] can be described thus: BSK_CASM3C_Proliferation: Cell Proliferation Assessment in the BioMAP Diversity Plus: CASM3C Assay (AID 2283047).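 Also: sulforhodamine B total protein stain as relative cell number at 560 nm; sub-confluent cells exposed 48 h before staining; fitted both ways against DMSO so gain or loss of cell number.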 The note with it: primary human coronary artery smooth muscle cells.
Read-out in test [7]: Monokine induced gamma interferon (MIG), CXCL9 (gene 4283)
As to the kind of experiment: BSK_CASM3C_MIG: BioMAP Diversity Plus: CASM3C Assay for Monokine induced gamma interferon (MIG) Biomarker Activity (AID 2283048).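 Also: MIG protein level measured by ELISA.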 The note with it: primary human coronary artery smooth muscle cells; actives raise or lower the signal.

Read-out in test [8]: serum amyloid A (SAA), SAA1 (gene 6288)
As to the kind of experiment: BSK_CASM3C_SAA: BioMAP Diversity Plus: CASM3C Assay for serum amyloid A (SAA) Biomarker Activity (AID 2283049).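 Also: SAA protein level quantified by ELISA.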 The note with it: primary human coronary artery smooth muscle cells; actives raise or lower the signal.

The nature of test [9]: BSK_CASM3C_SRB: Viability Assessment in the BioMAP Diversity Plus: CASM3C Assay (AID 2283050).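 Also: cells exposed to compound for 24 h.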 The note with it: primary human coronary artery smooth muscle cells.
Read-out in test [10]: Thrombomodulin, THBD (gene 7056)
As to the kind of experiment: BSK_CASM3C_Thrombomodulin: BioMAP Diversity Plus: CASM3C Assay for Thrombomodulin Biomarker Activity (AID 2283051).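 Also: thrombomodulin protein level measured by ELISA 24 h after dosing.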 The note with it: primary human coronary artery smooth muscle cells; actives raise or lower the signal.

Read-out in test [11]: Tissue Factor, F3 (gene 2152)
The experiment in a line: BSK_CASM3C_TissueFactor: BioMAP Diversity Plus: CASM3C Assay for Tissue Factor Biomarker Activity (AID 2283052).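 Also: cell surface tissue factor protein level read by ELISA.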 The note with it: primary human coronary artery smooth muscle cells; actives raise or lower the signal.

Read-out in test [12]: Interferon-gamma inducible Protein 10 (IP10), CXCL10 (gene 3627)
The experiment in a line: BSK_hDFCGF_IP10: BioMAP Diversity Plus: hDFCGF Assay for Interferon-gamma inducible Protein 10 (IP10) Biomarker Activity (AID 2283053). The note with it: primary human foreskin fibroblasts; actives raise or lower the signal. In a few lines:
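Primary human foreskin fibroblasts exposed to chemicals for 24 h. IP-10 measured by ELISA; changes fitted bidirectionally against DMSO baseline.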

Read-out in test [13]: Urokinase-type plasminogen activator receptor (uPAR), PLAUR (gene 5329)
The experiment in a line: BSK_CASM3C_uPAR: BioMAP Diversity Plus: CASM3C Assay for Urokinase-type plasminogen activator receptor (uPAR) Biomarker Activity (AID 2283054).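 Also: cell-surface uPAR protein level quantified by ELISA.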 The note with it: primary human coronary artery smooth muscle cells; actives raise or lower the signal.

Read-out in test [14]: Vascular cell adhesion molecule 1 (VCAM1), VCAM1 (gene 7412)
The experiment in a line: BSK_CASM3C_VCAM1: BioMAP Diversity Plus: CASM3C Assay for Vascular cell adhesion molecule 1 (VCAM1) Biomarker Activity (AID 2283055).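 Also: VCAM-1 protein level quantified by ELISA on the cells.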 The note with it: primary human coronary artery smooth muscle cells; actives raise or lower the signal.

Read-out in test [15]: Collagen III, COL3A1 (gene 1281)
As to the kind of experiment: BSK_hDFCGF_CollagenIII: BioMAP Diversity Plus: hDFCGF Assay for Collagen III Biomarker Activity (AID 2283056). The note with it: primary human foreskin fibroblasts; actives raise or lower the signal. In a few lines:
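hDFCGF primary human dermal fibroblasts; 24 h chemical exposure; collagen III by ELISA; bidirectional curve fit vs DMSO baseline (gain or loss of signal).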

Read-out in test [16]: Epidermal growth factor receptor (EGFR), EGFR (gene 1956)
The experiment in a line: BSK_hDFCGF_EGFR: BioMAP Diversity Plus: hDFCGF Assay for Epidermal growth factor receptor (EGFR) Biomarker Activity (AID 2283057). The note with it: primary human foreskin fibroblasts; actives raise or lower the signal. The essentials: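 Primary human foreskin fibroblasts (hDFCGF system), sampled 24 h after dosing; EGFR quantified by ELISA. Bidirectional fit relative to DMSO baseline; SRB total-protein staining in parallel cultures for cytotoxicity.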

Read-out in test [17]: Interleukin-8 (IL8), CXCL8 (gene 3576)
The experiment in a line: BSK_hDFCGF_IL8: BioMAP Diversity Plus: hDFCGF Assay for Interleukin-8 (IL8) Biomarker Activity (AID 2283058). The note with it: primary human foreskin fibroblasts; actives raise or lower the signal. In a few lines: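 ELISA read-out of IL-8 from primary human foreskin fibroblast cultures taken 24 h after dosing; values are bidirectional fits relative to DMSO vehicle.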

The nature of test [18]: BSK_hDFCGF_Proliferation: Cell Proliferation Assessment in the BioMAP Diversity Plus: hDFCGF Assay (AID 2283059).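 Also: curves fitted for both rise and fall of signal versus DMSO baseline.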 The note with it: primary human foreskin fibroblasts. In a few lines: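 Sub-confluent human foreskin fibroblast cultures receive test chemical […]. Relative cell number is quantified by sulforhodamine B staining (0.1%, after 10% TCA fixation) at 560 nm, with bidirectional fitting referenced to DMSO.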

Read-out in test [19]: Macrophage colony-stimulating factor (MCSF), CSF1 (gene 1435)
As to the kind of experiment: BSK_hDFCGF_MCSF: BioMAP Diversity Plus: hDFCGF Assay for Macrophage colony-stimulating factor (MCSF) Biomarker Activity (AID 2283060). The note with it: primary human foreskin fibroblasts; actives raise or lower the signal. In a few lines: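 ELISA read-out of M-CSF in human dermal foreskin fibroblast cultures, 24 h after chemical dosing; gain or loss of signal fitted bidirectionally relative to DMSO baseline.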

A short description of test [20]: BSK_hDFCGF_SRB: Viability Assessment in the BioMAP Diversity Plus: hDFCGF Assay (AID 2283061).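 Also: cells exposed to compound for 24 h before the read.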 The note with it: primary human foreskin fibroblasts. The essentials:
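Primary human foreskin fibroblasts; 24 h post-dose; fixed 10% TCA, stained 0.1% SRB, A560 read; total protein as overt cytotoxicity measure; curves fit bidirectionally vs DMSO control.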

With `CN(C)C=O`, the result in test [1], in [2], in test [3], in test [4], in test [5] and in [6] was inactive. Also, the outcome in [7], in test [8], in test [9], in test [10], in test [11] and in [12] was inactive. Further, the outcome in [13], in test [14], in test [15], in [16], in test [17] and in test [18] was inactive. Also, the result in test [19] and in test [20] was inactive.
On to `OCCC(F)(F)C(F)(F)C(F)(F)C(F)(F)C(F)(F)C(F)(F)C(F)(F)C(F)(F)F`, for which the AC50 in [1] was 42.7 µM (active); in [2], 20 µM (active) and 27.5 µM (active) and 18.9 µM (active); in [3], 38.6 µM (active) and 30 µM (active); in test [4], 58.8 µM (active) and 55.4 µM (active); in test [5], 48.6 µM (active) and 47.4 µM (active); in [6], 20 µM (active) and 22.5 µM (active) and 21.8 µM (active). The AC50 in [7] is 46.4 µM (active) and 46.8 µM (active); in test [8] it was 43 µM (active) and 37.9 µM (active); in test [9] it was 48.7 µM (active) and 40.5 µM (active); in test [11], 30 µM (active) and 18.4 µM (active); in test [12] it was 14.6 µM (active) and 11.2 µM (active); in test [13], 42.3 µM (active) and 43.7 µM (active). The AC50 in test [14] was 12.3 µM (active) and 23.2 µM (active) and 11.5 µM (active); in [15] it was 18.3 µM (active) and 11.9 µM (active); in [17], 19.2 µM (active) and 17.4 µM (active); in test [18] it was 11.4 µM (active) and 5.06 µM (active); in test [19], 13.8 µM (active) and 12.1 µM (active). Besides, the outcome in [1], in test [3], in [4], in [5], in test [7] and in test [8] was inactive. The result in test [9], in test [10], in test [11], in test [12], in [13] and in test [15] was inactive. In addition, the result in [16], in test [17], in [18] and in [19] was inactive.
`CC(=O)CC(C)(C)O`: the outcome in test [1], in test [2], in test [3], in test [4], in test [5] and in test [6] was inactive. In addition, the result in test [7], in test [8], in test [9], in test [10], in test [11] and in [12] was inactive. The outcome in test [13], in test [14], in [15], in test [16], in test [17] and in test [18] was inactive. Besides, in test [19], the outcome was inactive.
With `O=C(O)c1ccccc1C(c1ccc(O)cc1)c1ccc(O)cc1`, the outcome in test [1], in test [2], in test [3], in test [4], in [5] and in [6] was inactive. The result in test [7], in test [8], in [9], in [10], in test [11] and in test [12] was inactive. Further, the outcome in test [13], in test [14], in test [15], in [16], in test [17] and in test [18] was inactive. In addition, the result in test [19] and in test [20] was inactive.
For `OC1CCC(C2CCCCC2)CC1` (stereo unspecified), the outcome in test [1], in test [2], in test [3], in test [4], in test [5] and in test [6] was inactive. Further, the outcome in test [7], in [8], in [9], in [10], in test [11] and in [12] was inactive. Also, the result in [13], in test [14], in test [15], in test [16], in [17] and in [18] was inactive. In addition, in test [19], the result was inactive.

As a reminder, the AC50 is the concentration at which the activity in the assay is half-maximal.
